# Records with an inconclusive call do not appear. Activity calls are given as the source filed them. Rule for the calls: active = hit-call score of the fitted dose curve at least 0.9, where 1 is the maximum; inconclusive = response in the unintended direction; inactive = score below 0.9.
# Columns and labels:
# [1] = biological target: rat Neurokinin-1 Receptor (NK1), Tacr1 (gene 24807) (UniProt P14600); experiment: NVS_GPCR_rNK1: NovaScreen (NVS) G Protein-Coupled Receptor Assay for rat Neurokinin-1 Receptor (NK1) (AID 2283309)
# Method in brief: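 Competitive radioligand binding to NK1 in rat submaxillary membranes, 1 h incubation, filtration and scintillation read-out. Compounds first screened at 25 uM in duplicate, then concentration-response for actives; signal loss relative to DMSO.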
# [2] = biological target: Voltage-dependent N-type calcium channel subunit alpha-1B (Rattus norvegicus) (UniProt Q02294); experiment: NVS_IC_rCaChN: NovaScreen (NVS) Ion Channel Assay for rat Calcium Channel, Type N (CaChN) (AID 2283317)
# [3] = biological target: rat Somatostatin Receptor (SST), Sstr1 (gene 25033) (UniProt P28646); experiment: NVS_GPCR_rSST: NovaScreen (NVS) G Protein-Coupled Receptor Assay for rat Somatostatin Receptor (SST) (AID 2283314)
# Method in brief: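 Single-concentration duplicate screen (25 uM), then concentration-response up to 50 uM for chemicals passing a threshold such as 30% inhibition. Membranes came from rat forebrain. Binding was measured 1 h post-dose by filter radiodetection and scintillation, relative to DMSO.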
# [4] = biological target: rat Gamma-Aminobutyric Acid Type A Receptor, Non-Selective (GABAR-NonSelective), Gabra1 (gene 29705) (UniProt P62813); experiment: NVS_LGIC_rGABAR_NonSelective: NovaScreen (NVS) Ligand-Gated Ion Channel Assay for rat Gamma-Aminobutyric Acid Type A Receptor, Non-Selective (GABAR-NonSelective) (AID 2283326)
# Method in brief: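 Compounds were first screened in duplicate at 25 uM, with actives run as singleton concentration series (max 50 uM). Binding of a radioligand to rat whole-brain GABA-A preparation was measured by filtration and scintillation counting after 1 h, DMSO baseline.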
# [5] = biological target: rat Glutamate Metabotropic Receptor 5 (MGluR5), Grm5 (gene 24418) (UniProt P31424); experiment: NVS_GPCR_rmMGluR5: NovaScreen (NVS) G Protein-Coupled Receptor Assay for rat Glutamate Metabotropic Receptor 5 (MGluR5) (AID 2283307)
# Method in brief: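 Compounds first screened in duplicate at 25 uM, then in concentration series up to 50 uM if over threshold. Radioligand displacement on rat whole-brain membranes, filtration and scintillation counting after 1.5 h; binding loss relative to DMSO.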
# [6] = biological target: Adra2b (gene 24174) (UniProt P19328); experiment: NVS_GPCR_rmAdra2B: NovaScreen (NVS) G Protein-Coupled Receptor Assay for hybird cells Adrenergic, Alpha 2B Receptor (Adra2B) (AID 2283306)
# Method in brief: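 Compounds screened first at 25 uM in duplicate, with actives followed up in concentration-response; specific radioligand displacement from hybrid neuroglioma/blastoma cell membrane preparations measured by filter scintillation counting after 1 h, normalized to DMSO.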
# [7] = biological target: bovine Gamma-Aminobutyric Acid Type A Receptor BDZ, alpha 1 site (GABARa1), GABRA1 (gene 780973) (UniProt P08219); experiment: NVS_LGIC_bGABARa1: NovaScreen (NVS) Ligand-Gated Ion Channel Assay for bovine Gamma-Aminobutyric Acid Type A Receptor BDZ, alpha 1 site (GABARa1) (AID 2283321)
# Method in brief: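 Bovine cortex membrane preparation, benzodiazepine site on GABA-A alpha1; specific radioligand displacement read after 0.75 h by filtration and scintillation. Screen at 25 uM, then singleton titrations up to 50 uM; DMSO baseline.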
# [8] = biological target: bovine Gamma-Aminobutyric Acid Type A Receptor BDZ, alpha 5 site (GABARa5), GABRA5 (gene 523515) (UniProt Q08E50); experiment: NVS_LGIC_bGABARa5: NovaScreen (NVS) Ligand-Gated Ion Channel Assay for bovine Gamma-Aminobutyric Acid Type A Receptor BDZ, alpha 5 site (GABARa5) (AID 2283323)
# Method in brief: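 Tested first in duplicate at a single 25 uM, with hits re-run in concentration series to a 50 uM maximum. Bovine hippocampal membranes; specific radioligand displacement measured by filter scintillation counting 1 hr post-dose.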
# [9] = biological target: rat Opioid Receptor, Non-selective Sodium (Na+) Binding, Oprm1 (gene 25601) (UniProt P33535); experiment: NVS_GPCR_rOpiate_NonSelectiveNa: NovaScreen (NVS) G Protein-Coupled Receptor Assay for rat Opioid Receptor, Non-selective Sodium (Na+) Binding (AID 2283311)
# Method in brief: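 Filtration radioligand binding on rat forebrain membrane preparations, read 1.5 h after dosing. Single-concentration 25 µM primary screen in duplicate, followed by singleton concentration series to 50 µM max for actives; DMSO baseline.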
# [10] = biological target: human Neonicotinoid receptor (NNR), CHRNA2 (gene 1135) (UniProt Q15822); experiment: NVS_LGIC_hNNR_NBungSens: NovaScreen (NVS) Ligand-Gated Ion Channel Assay for human Neonicotinoid receptor (NNR) (AID 2283313)
# Method in brief: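 Compounds first screened in duplicate at 25 uM, then actives re-tested in single-replicate dose series up to 50 uM. Binding measured as displacement of specific radioligand from neuroblastoma membrane receptors after 2 h, scintillation read on filters.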
# [11] = biological target: rat Neonicotinoid receptor (NNR), Chrna7 (gene 25302) (UniProt Q05941); experiment: NVS_LGIC_rNNR_BungSens: NovaScreen (NVS) Ligand-Gated Ion Channel Assay for rat Neonicotinoid receptor (NNR) (AID 2283315)
# Method in brief: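 Rat cortical membrane preparation incubated 2.5 h with tritiated or iodinated radioligand and test chemical. Bound radioactivity was filtered and counted by scintillation, and displacement was analysed against DMSO.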
# [12] = biological target: rat Opioid Receptor, Non-selective Binding, Oprm1 (gene 25601) (UniProt P33535); experiment: NVS_GPCR_rOpiate_NonSelective: NovaScreen (NVS) G Protein-Coupled Receptor Assay for rat Opioid Receptor, Non-selective Binding (AID 2283318)
# Method in brief: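 Filter-based radioligand displacement using rat forebrain membrane preparations, measured 1.5 h post-dosing. Single-concentration duplicate screen at 25 uM, follow-up in concentration series; activity taken as signal loss relative to DMSO.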
# [13] = NVS_IC_rCaDHPRCh_L: NovaScreen (NVS) Ion Channel Assay for rat Calcium Channel, Type L, Dihydropyridine Site (CaDHPRCh_L) (AID 2283320)
# Method in brief: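 Rat cortex membrane preparation; dihydropyridine-site radioligand displacement read 1 h post-dose by filtration and scintillation. Primary single-point screen 25 uM in duplicate, then concentration series to 50 uM maximum; DMSO as negative control.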
# [14] = biological target: Sodium channel protein type 1 subunit alpha (Rattus norvegicus) (UniProt P04774); experiment: NVS_IC_rNaCh_site2: NovaScreen (NVS) Ion Channel Assay for rat Sodium Channel, Site 2 (NaCh) (AID 2283322);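 note: hit means loss of radioligand binding signal relative to DMSO so AC50 marks displacement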
# Method in brief: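 Initial duplicate single-point testing at 25 uM, followed by concentration-response runs for actives. Binding of radioligand to rat forebrain membranes quantified after 1 h via filter-based radiodetection.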
# [15] = system: NCBI gene 24521; experiment: NVS_IC_rKATPCh: NovaScreen (NVS) Ion Channel Assay for rat Potassium Channel, ATP-Sensitive (KATPCh) (AID 2283319)
# Method in brief: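 Primary duplicate screen at 25 uM, then singleton concentration series to 50 uM maximum, in a rat cortex membrane radioligand displacement assay. Binding measured by filtration and scintillation 2 h post-dose; DMSO baseline.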
# [16] = biological target: human Serotonin, 5-Hydroxytryptamine Receptor 3 (5HT3), HTR3A (gene 3359) (UniProt P46098); experiment: NVS_LGIC_h5HT3: NovaScreen (NVS) Ligand-Gated Ion Channel Assay for human Serotonin, 5-Hydroxytryptamine Receptor 3 (5HT3) (AID 2283325)
# Method in brief: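 Initially tested at 25 uM in duplicate, then up to 50 uM in concentration-response for actives, compounds competed with a radioligand for HEK293-derived human 5-HT3 receptor. Bound counts were measured by filtration and scintillation at 1 h; loss of signal versus DMSO.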
# [17] = biological target: human Constitutive Androstane Receptor (CAR), NR1I3 (gene 9970) (UniProt Q14994); experiment: NVS_NR_hCAR_Agonist: NovaScreen (NVS) Nuclear Receptor Binding Assay for human Constitutive Androstane Receptor Agonism (CAR) (AID 2283328)
# Method in brief: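 Actives from a 25 uM duplicate screen were retested in singleton concentration series to 50 uM max. Biochemical TR-FRET assay on extracted CAR protein measured 1 h post-dose, with signal increase over DMSO control.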
# [18] = biological target: rat Glutamate, AMPA Site (AMPA), Gria1 (gene 50592) (UniProt P19490); experiment: NVS_LGIC_rAMPA: NovaScreen (NVS) Ligand-Gated Ion Channel Assay for rat Glutamate, AMPA Site (AMPA) (AID 2283324)
# Method in brief: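 Screening at 25 uM in duplicate preceded concentration series reaching 50 uM for qualifying compounds. Radioligand displacement on rat forebrain membranes, 1 h, filter-based scintillation readout; reduced binding relative to DMSO.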
# Sequence of human Serotonin, 5-Hydroxytryptamine Receptor 3 (5HT3), HTR3A (gene 3359) (P46098 whole entry, looked up): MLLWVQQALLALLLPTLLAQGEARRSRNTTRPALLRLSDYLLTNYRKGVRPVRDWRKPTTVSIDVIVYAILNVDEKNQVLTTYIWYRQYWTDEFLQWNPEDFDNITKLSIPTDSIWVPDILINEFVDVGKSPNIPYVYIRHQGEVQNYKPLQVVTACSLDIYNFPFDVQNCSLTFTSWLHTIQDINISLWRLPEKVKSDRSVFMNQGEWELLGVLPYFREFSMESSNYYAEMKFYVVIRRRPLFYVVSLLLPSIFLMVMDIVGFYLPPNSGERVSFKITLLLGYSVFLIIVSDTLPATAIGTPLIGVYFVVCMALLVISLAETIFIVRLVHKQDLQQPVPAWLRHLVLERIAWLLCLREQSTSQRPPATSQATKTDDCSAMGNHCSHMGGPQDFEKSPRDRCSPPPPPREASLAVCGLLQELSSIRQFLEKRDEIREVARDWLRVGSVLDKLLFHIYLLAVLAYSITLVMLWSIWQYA
# Sequence of bovine Gamma-Aminobutyric Acid Type A Receptor BDZ, alpha 1 site (GABARa1), GABRA1 (gene 780973) (P08219 whole entry, looked up): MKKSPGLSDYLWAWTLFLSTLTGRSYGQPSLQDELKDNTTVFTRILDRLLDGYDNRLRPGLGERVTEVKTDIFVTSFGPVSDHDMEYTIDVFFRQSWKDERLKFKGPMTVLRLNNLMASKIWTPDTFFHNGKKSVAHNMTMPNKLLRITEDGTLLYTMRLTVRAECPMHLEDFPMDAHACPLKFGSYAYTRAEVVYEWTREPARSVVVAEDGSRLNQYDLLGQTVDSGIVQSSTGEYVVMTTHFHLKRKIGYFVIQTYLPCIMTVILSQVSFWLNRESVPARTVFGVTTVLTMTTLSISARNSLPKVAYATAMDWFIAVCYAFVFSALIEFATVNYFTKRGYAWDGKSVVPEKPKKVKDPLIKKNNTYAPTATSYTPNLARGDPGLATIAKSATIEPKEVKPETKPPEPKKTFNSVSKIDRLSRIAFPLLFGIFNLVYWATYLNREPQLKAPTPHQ
# Sequence of rat Gamma-Aminobutyric Acid Type A Receptor, Non-Selective (GABAR-NonSelective), Gabra1 (gene 29705) (P62813 whole entry, looked up): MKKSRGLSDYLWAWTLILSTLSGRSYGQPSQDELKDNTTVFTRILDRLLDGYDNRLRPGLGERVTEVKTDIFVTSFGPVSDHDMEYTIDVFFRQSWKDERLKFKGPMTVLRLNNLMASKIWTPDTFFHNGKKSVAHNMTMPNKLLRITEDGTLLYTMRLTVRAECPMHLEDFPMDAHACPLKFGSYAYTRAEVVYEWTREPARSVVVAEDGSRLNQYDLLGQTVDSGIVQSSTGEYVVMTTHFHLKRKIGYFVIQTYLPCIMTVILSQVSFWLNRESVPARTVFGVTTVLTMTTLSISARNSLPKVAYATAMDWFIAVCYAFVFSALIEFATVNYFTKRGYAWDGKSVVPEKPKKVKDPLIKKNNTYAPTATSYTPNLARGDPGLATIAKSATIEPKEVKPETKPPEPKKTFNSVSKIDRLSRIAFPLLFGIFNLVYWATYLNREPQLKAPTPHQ
# Sequence of human Constitutive Androstane Receptor (CAR), NR1I3 (gene 9970) (Q14994 whole entry, looked up): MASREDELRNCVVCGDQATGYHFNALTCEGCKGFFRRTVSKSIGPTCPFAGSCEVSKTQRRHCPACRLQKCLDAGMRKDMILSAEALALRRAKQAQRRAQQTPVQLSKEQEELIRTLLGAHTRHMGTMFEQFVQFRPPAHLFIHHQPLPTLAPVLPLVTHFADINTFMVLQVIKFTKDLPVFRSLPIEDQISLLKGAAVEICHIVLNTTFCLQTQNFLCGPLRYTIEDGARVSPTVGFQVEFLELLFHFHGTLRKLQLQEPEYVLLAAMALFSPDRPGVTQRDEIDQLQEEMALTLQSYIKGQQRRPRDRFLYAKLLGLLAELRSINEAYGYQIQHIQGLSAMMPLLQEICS
# Sequence of rat Opioid Receptor, Non-selective Binding, Oprm1 (gene 25601) (P33535 whole entry, looked up): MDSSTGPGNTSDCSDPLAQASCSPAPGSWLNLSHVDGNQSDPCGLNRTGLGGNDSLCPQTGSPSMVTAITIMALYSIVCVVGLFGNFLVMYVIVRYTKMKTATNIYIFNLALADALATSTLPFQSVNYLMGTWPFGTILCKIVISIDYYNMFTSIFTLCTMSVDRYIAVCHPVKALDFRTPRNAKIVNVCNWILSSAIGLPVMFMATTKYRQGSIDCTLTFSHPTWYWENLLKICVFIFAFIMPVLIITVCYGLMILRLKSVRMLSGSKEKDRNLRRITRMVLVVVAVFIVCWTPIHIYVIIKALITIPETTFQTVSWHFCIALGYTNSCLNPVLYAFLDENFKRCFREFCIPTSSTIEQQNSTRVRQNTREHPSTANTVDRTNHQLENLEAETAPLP
# Sequence of Adra2b (gene 24174) (P19328 whole entry, looked up): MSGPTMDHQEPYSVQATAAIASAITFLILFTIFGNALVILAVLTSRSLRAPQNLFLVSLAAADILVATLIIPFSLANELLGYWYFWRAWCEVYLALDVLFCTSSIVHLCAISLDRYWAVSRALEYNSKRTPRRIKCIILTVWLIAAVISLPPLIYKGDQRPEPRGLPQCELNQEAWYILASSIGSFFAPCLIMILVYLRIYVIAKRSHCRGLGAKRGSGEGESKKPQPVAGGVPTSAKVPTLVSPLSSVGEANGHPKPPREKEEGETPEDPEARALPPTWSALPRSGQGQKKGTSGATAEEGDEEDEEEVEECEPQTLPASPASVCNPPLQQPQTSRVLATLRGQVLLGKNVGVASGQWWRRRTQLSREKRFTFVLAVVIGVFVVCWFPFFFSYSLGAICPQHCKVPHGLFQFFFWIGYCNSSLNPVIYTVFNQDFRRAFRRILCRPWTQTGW
# Sequence of bovine Gamma-Aminobutyric Acid Type A Receptor BDZ, alpha 5 site (GABARa5), GABRA5 (gene 523515) (Q08E50 whole entry, looked up): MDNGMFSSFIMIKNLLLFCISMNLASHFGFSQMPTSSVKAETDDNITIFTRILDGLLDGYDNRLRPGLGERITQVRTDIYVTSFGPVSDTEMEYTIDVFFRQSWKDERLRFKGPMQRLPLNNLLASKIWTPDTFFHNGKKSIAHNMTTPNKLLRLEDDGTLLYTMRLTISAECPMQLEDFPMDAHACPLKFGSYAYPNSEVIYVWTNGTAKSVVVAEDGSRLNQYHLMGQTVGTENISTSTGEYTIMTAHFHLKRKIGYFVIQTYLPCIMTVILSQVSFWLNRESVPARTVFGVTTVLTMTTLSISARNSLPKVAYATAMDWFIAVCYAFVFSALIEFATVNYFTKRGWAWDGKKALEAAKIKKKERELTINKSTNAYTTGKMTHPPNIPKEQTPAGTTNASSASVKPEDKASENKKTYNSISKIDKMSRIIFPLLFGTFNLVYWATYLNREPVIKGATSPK
# Sequence of rat Neurokinin-1 Receptor (NK1), Tacr1 (gene 24807) (P14600 whole entry, looked up): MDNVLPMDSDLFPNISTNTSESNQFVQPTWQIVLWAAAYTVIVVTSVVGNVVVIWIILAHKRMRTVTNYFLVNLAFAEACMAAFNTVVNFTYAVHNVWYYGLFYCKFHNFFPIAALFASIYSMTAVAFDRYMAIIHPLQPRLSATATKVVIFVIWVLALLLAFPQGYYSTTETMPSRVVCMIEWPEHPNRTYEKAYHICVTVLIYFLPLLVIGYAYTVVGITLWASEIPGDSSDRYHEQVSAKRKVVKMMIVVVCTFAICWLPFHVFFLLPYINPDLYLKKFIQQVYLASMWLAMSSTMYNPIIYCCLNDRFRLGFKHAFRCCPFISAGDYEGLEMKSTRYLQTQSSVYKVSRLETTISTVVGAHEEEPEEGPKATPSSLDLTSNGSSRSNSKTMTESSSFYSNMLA
# Sequence of rat Somatostatin Receptor (SST), Sstr1 (gene 25033) (P28646 whole entry, looked up): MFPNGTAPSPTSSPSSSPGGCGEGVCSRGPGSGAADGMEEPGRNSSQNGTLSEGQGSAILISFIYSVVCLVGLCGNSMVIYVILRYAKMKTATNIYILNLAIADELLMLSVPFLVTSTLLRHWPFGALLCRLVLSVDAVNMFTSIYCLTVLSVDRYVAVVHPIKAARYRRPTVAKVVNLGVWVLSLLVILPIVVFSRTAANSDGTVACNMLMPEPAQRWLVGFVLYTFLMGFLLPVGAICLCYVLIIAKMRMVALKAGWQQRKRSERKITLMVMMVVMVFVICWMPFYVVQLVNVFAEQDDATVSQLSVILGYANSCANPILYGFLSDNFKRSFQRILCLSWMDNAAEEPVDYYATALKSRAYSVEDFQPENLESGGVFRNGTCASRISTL
# Sequence of rat Glutamate, AMPA Site (AMPA), Gria1 (gene 50592) (P19490 whole entry, looked up): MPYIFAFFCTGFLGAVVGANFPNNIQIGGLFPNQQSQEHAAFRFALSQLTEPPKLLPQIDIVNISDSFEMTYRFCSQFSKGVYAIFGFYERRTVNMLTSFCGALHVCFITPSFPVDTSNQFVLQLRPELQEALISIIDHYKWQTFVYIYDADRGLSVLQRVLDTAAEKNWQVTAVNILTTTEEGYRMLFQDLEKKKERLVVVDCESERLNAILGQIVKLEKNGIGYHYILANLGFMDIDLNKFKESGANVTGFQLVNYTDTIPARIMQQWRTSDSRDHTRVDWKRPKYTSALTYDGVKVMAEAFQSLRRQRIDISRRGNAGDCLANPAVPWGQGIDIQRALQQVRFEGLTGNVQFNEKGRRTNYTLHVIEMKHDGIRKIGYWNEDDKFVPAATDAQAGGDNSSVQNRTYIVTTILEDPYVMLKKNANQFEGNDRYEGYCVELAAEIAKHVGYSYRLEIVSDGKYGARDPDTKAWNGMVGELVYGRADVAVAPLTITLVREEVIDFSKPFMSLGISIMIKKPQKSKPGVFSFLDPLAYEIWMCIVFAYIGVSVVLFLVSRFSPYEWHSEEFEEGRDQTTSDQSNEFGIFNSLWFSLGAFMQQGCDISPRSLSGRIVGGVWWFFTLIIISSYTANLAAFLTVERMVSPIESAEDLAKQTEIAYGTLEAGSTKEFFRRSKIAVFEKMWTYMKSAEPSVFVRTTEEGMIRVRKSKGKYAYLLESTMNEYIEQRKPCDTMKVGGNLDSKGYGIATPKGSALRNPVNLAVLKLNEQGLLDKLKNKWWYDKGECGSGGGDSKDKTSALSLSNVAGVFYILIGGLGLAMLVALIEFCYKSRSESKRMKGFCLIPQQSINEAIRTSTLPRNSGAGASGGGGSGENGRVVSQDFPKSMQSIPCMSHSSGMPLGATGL
smiles,measurement,setting,value
Clc1ccc(C(c2ccc(Cl)cc2)C(Cl)(Cl)Cl)cc1,outcome,[1],inactive
ClC1=C(Cl)C2(Cl)C3C(Cl)C=CC3C1(Cl)C2(Cl)Cl (centres undefined),outcome,[2],inactive
CCOc1cccc(C2(N3CCN(c4ccccc4)CC3)CCC(C)CC2)c1 (centres undefined),outcome,[2],inactive
O=C(O)C1C2CCC(O2)C1C(=O)O (centres undefined),AC50,[3],3.96 µM (active)
same,AC50,[4],2.14 µM (active)
Cn1cc(-c2ccccc2)c(=O)c(-c2cccc(C(F)(F)F)c2)c1,outcome,[5],inactive
C[C@]12C=CC3=C4CCC(=O)C=C4CC[C@H]3[C@@H]1CC[C@@H]2O,AC50,[6],20.7 µM (active)
same,AC50,[1],25 µM (active)
same,AC50,[7],20.5 µM (active)
same,AC50,[8],40.7 µM (active)
CCOC(=O)[C@]1(c2ccccc2)Oc2ccccc2[C@@H]1N,AC50,[6],1.76 µM (active)
same,AC50,[9],21.3 µM (active)
same,outcome,[10],inactive
same,AC50,[11],25 µM (active)
same,AC50,[12],7.52 µM (active)
same,AC50,[13],6.77 µM (active)
same,AC50,[14],2.3 µM (active)
same,AC50,[4],1.08 µM (active)
COP(=S)(OC)SCN1C(=O)c2ccccc2C1=O,AC50,[12],31.8 µM (active)
same,outcome,[14],inactive
CCCCCCCCCCCCCN1CC(C)OC(C)C1 (centres undefined),outcome,[14],inactive
Cc1ccc([N+](=O)[O-])cc1,AC50,[15],4.96 µM (active)
Brc1ccc(Oc2ccccc2)cc1,outcome,[16],inactive
CC(C)(C)OOC(C)(C)CCC(C)(C)OOC(C)(C)C,outcome,[17],inactive
c1ccc(NNc2ccccc2)cc1,outcome,[18],inactive
CCCCCOC(=O)c1ccccc1C(=O)OCCCCC,outcome,[14],inactive
c1ccc2c(c1)-c1cccc3cccc-2c13,outcome,[17],inactive
Cc1ccc(N)c(N)c1,outcome,[7],inactive
CCC(C)c1ccc(O)cc1 (centres undefined),outcome,[4],inactive
Cc1cccc(N)c1N,outcome,[16],inactive
CC(C)(O)c1cnn2c(-c3ccc(F)c(-c4c(F)cccc4C#N)c3)cnc2n1,outcome,[7],inactive
same,AC50,[8],0.00229 µM (active)
same,outcome,[4],inactive
ClCCOCCCl,AC50,[16],1.38 µM (active)
Nc1ccc(N=Nc2ccccc2)cc1,AC50,[16],11.4 µM (active)
same,outcome,[4],inactive
same,outcome,[17],inactive
c1ccc(N=Nc2ccccc2)cc1,outcome,[16],inactive
CCCSC(=O)N(CCC)CCC,outcome,[17],inactive
O=[N+]([O-])c1ccc(Oc2ccc(Cl)cc2Cl)cc1,outcome,[15],inactive
CCCCC(CC)COC(=O)c1ccc(C(=O)OCC(CC)CCCC)c(C(=O)OCC(CC)CCCC)c1 (centres undefined),outcome,[12],inactive
Cc1cc(N=Nc2ccccc2C)ccc1N,outcome,[17],inactive
CC(C)N(Cc1ccccc1)C(=O)C(C)(C)C,outcome,[16],inactive
Clc1ccc(C(c2ccc(Cl)cc2)C(Cl)Cl)cc1,outcome,[15],inactive
